Data: PubChem BioAssay AID893 (National Center for Advancing Translational Sciences (NCATS), 2007)
The campaign covered roughly 75,000 compounds. About 5,700 (7.6%) were called active. About 7% were inconclusive and are not listed. The call rests on the fitted dose curve; in most records, active means well fitted inhibition curve with a large enough effect; inconclusive means small, poorly fitted or top-dose-only effect; inactive means no such curve, though single readings can be large or run the other way. The sample as a whole holds a higher share of actives than the screen did.

Each compound was assayed against 3-hydroxyacyl-CoA dehydrogenase type-2 (Homo sapiens) (UniProt Q99714) (assay: qHTS Assay for Inhibitors of HSD17B4, hydroxysteroid (17-beta) dehydrogenase 4). Conditions: recombinant HSD17B10, NADH fluorescence kinetic; series mostly up to 57.1 µM.
Text: Assay Overview: NIH Molecular Libraries Screening Centers Network [MLSCN] NIH Chemical Genomics Center [NCGC] Structural Genomics Consortium [SGC] Grant number: None HADH2: Hydroxyacyl-Coenzyme A dehydrogenase, type II, was supplied by researchers at the Structural Genomics Consortium, Oxford University lab (PI Udo Oppermann). The mitochondrial enzyme 17-hydroxysteroid dehydrogenase type 10 (HSD17-10) previously classified as type II hydroxyacyl-CoA dehydrogenase (HADH2) catalyzes the NAD+ dependent oxidation of a variety of substrates including acyl-CoAs, androgens and neurosteroids as well as bile acids(Shafqat N, Marschall HU, Filling C, et al. Biochemical Journal. 2003;376(Pt 1):49-60). […] The enzyme was produced by E.coli fermentation as His-tagged recombinant for the purpose of X-ray structure determination, and had been mass-spectrometry characterized. Inhibition of HADH2 activity was screened by utilizing beta-hydroxybutyryl coenzyme A as an electron donor and NAD+ as an electron acceptor/cofactor. An increase in the fluorescence intensity due to conversion of NAD+ to NADH was used to measure the enzyme activity.
Assay Protocol: Buffer: 100 mM Tris-HCl pH 9.0, containing 0.01 % Tween-20. Reagents/Controls: Buffer in columns 3 and 4 as negative control (no enzyme). Substrate/cofactor solution: 1 mM NAD+ and 90 uM beta-hydroxybutyryl coenzyme A (Sigma-Aldrich, St. Louis, MO) final concentrations dispensed throughout the plate. Enzyme: 20 nM HADH2 final concentration in columns 1, 2, 5-48. Column 1 is neutral (100% activity). Column 2 contained titration of apomorphine (Sigma-Aldrich, A 4393, PubChem CID 2215, top concentration 500 uM, then 1:2 dilution in duplicate) Assay Steps: Three uL of enzyme were dispensed to 1536-well Greiner black solid bottom plates. Compounds and controls (23 nL) were transferred via Kalypsys PinTool. The plates were incubated for 15 min at room temperature, and then 1 uL of substrate/cofactor solution was added to start the reaction. The plates were immediately transferred to and read every 30 seconds for 4 min on ViewLux High-throughput CCD imager (Perkin-Elmer) using 360 nm excitation and 450 nm emission fluorescence protocol. The fluorescence intensity difference between the last and the first time points was used to compute reaction progress.
Further: nearly all actives have a fitted effect of over 70% in size.
On the % scale 0 is the no-effect control and ±100 the full control effect; potency means the concentration at half of the fitted maximal effect.

Potency, active:
CCOc1ccc2[nH]c(=O)c(C(c3nnnn3CCOC)N3CCOCC3)cc2c1 (stereo not drawn) 10 µM
Cc1ccc(S(=O)(=O)c2c(N)n(C)c3nc4ccccc4nc23)cc1 25.1 µM
CCCc1[nH]nc2c1C(c1ccc(Br)s1)C(C#N)=C(N)O2 (stereo not drawn) 20 µM
O=c1[nH]c(-c2ccccc2)c(-c2ccccc2)[nH]1 31.6 µM
Cc1ccc2c(c1)c1ncn(CCC3=CCCCC3)c(=O)c1n2C 31.6 µM
c1ccc2[nH]c(-c3nc4ccccc4[nH]3)nc2c1 25.1 µM
O=C(Nc1nncs1)c1ccccc1NS(=O)(=O)c1cccs1 25.1 µM
COc1ccc(-c2nc3cnc(Oc4ccccc4)nc3n(Cc3cccs3)c2=O)cc1 12.6 µM
Cc1cc(N2CCCCC2)nc2ccc(Cc3ccc4nc(N5CCCCC5)cc(C)c4c3)cc12 3.16 µM

Potency, inactive:
O=C(C1CCN(S(=O)(=O)Cc2ccccc2)CC1)N1CCCc2ccccc21
O=C(Nc1c(C(=O)N2CCCCC2)cnn1-c1ccccc1)c1ccco1
O=C(O)CCC(=O)NCc1ccc2[nH]c3c(c2c1)CCCC3
CCC1=[N+]([O-])C(C)(/C(C)=N\O)N(O)C1(C)C (stereo not drawn)
COc1ccccc1Nc1ncc(C(C)=O)c(C)n1
O=C(C1CCN(CC2CCCCC2)CC1)N1CCCC1
CCCCN(CC)CCCNC(=O)CS(=O)(=O)Cc1nc(-c2cccc(OC)c2)oc1C
CC(=O)Nc1cc(C(=O)O)ccc1S(=O)(=O)c1ccc(Cl)cc1
CN1CC(=O)N=C1N
CC(=O)c1cc2c(cc1N)OCO2
O=C(NCc1ccco1)c1nc2ncccn2n1
CCOC(=O)C1=C(C)NC(=O)N(C(C)=O)C1c1ccc(Cl)cc1 (stereo not drawn)
Cc1ccc(C(=O)COc2cccc(NC(=O)c3ccco3)c2)cc1
Cc1cc(C)cc(N(CC(=O)Nc2c(C)n(C)n(-c3ccccc3)c2=O)S(C)(=O)=O)c1
COCCCN(C(=O)Cn1ncc2c(=O)oc3ccc(C)cc3c21)C(C)c1ccncc1 (stereo not drawn)
CCC[C@@H]1C[C@@]1(CCC)[C@@H](NC(=O)c1ccccc1)c1ccc(C(=O)OC)cc1
CC(C)C1N=C2c3ccccc3N=C(SCC(=O)c3ccc(O)c(O)c3)N2C1=O (stereo not drawn)
CC(C)(C)n1nnnc1C(c1cccs1)N(Cc1cccnc1)CC1CCCO1 (stereo not drawn)
CCCc1nnc(NC(=O)c2cc(OC)cc(OC)c2)s1
COc1ccccc1N1CCN(C[C@@H]2CN3C(=O)N(C)c4ccccc4C3=N2)CC1
C=CC(=C)CCC=C(C)C
CCC/C(O)=C1\C(=O)CC(C)(C)CC1=Nc1ccccc1OC
Cc1sc2c(c1C)c(=O)n(-c1ccccc1)c1nncn21
COC(CCN(C)C)(c1ccccc1)c1ccccc1
COc1ccc(-c2c3c(=O)n(C)c(=O)n(C)c3cn2-c2cccc(OC)c2)cc1
O=C(CCn1c(=S)[nH]c2ccccc2c1=O)NCCCN1CCCC1=O
N#Cc1nc(COc2ccc(Cl)cc2)oc1N1CCCC1
CC(C)CCn1c(CN(C)Cc2ccccc2)nc2c1c(=O)n(C)c(=O)n2C
O=C(NCc1ccco1)C1CCCN(S(=O)(=O)c2cccc3nonc23)C1 (stereo not drawn)
O=C(O)c1ccc(NC(=O)c2cccs2)cc1
CC(N)=NCc1cccc(CN)c1
O=C(CSc1nnc(-c2ccc(NS(=O)(=O)c3ccccc3)cc2)o1)NCC1CCCO1 (stereo not drawn)
COc1ccc(C2CC(=O)c3c(O)cc(OC4OC(COC5OC(C)C(O)C(O)C5O)C(O)C(O)C4O)cc3O2)cc1O (stereo not drawn)
CCCCC(CC)CN (stereo not drawn)
COC(=O)[C@@]1(Cc2ccccc2)[C@H]2c3cc(C(=O)N(C)C)n(CCSCCO)c3C[C@H]2CN1C(=O)c1ccccc1
CCS(=O)(=O)N1CCN(C(=O)c2cccs2)CC1
CCOC(=O)CSC1=C(C#N)C(c2sccc2C)CC(=O)N1 (stereo not drawn)
COc1ccccc1CCn1c(=O)c(-c2cn(C)c3ccccc23)nc2cncnc21
CC(C)(C)Nc1c(N)c(=O)oc2ccccc12
Cc1nn2c3ccccc3nc2n(C)c1=O
O=c1c(CCc2ccccc2)nc2cncnc2n1C1CC1
O=C(Nc1ccccc1F)C1C2C=CC3(O2)C1C(=O)N(c1cccnc1)C3C(=O)NC1CCCCC1 (stereo not drawn)

Activity change, negative = inhibition, inactive:
Cn1c(=O)n2n(c1=O)[C@H]1[C@H](O)[C@H]3O[C@H]3C(=O)[C@H]1CC2 -7.54% [at 11.4 µM]
CC(C)(C)c1ccc(OC2C=CC(C#Cc3ccccc3)OC2CO)cc1 (stereo not drawn) -6.55% [at 11.4 µM]
